# Data: publication PMC12615815
# What was measured:
# Test in all cases: cross-link between two proteins; cross-linking mass spectrometry
# [1] = molecular target: Large ribosomal subunit protein bL25 (UniProt P68919)
# [2] = molecular target: Large ribosomal subunit protein uL23 (UniProt P0ADZ0)
# [3] = molecular target: Small ribosomal subunit protein bS1 (UniProt P0AG67)
# [4] = molecular target: Small ribosomal subunit protein uS14 (UniProt P0AG59)
substance,measurement,setting,value
"Large ribosomal subunit protein bL9, P0A7R1",listed as a hit,[1],yes
"Large ribosomal subunit protein uL16, P0ADY7",listed as a hit,[1],yes
"Large ribosomal subunit protein uL29, P0A7M6",listed as a hit,[2],yes
"Small ribosomal subunit protein bS18, P0A7T7",listed as a hit,[3],yes
"Small ribosomal subunit protein uS3, P0A7V3",listed as a hit,[4],yes
"Large ribosomal subunit protein bL31, P0A7M9",listed as a hit,[4],yes
